High-throughput results as filed in PubChem BioAssay.
The list is not random: actives were taken first. Their share in the collection is about 2.2%.
APP 5UTR inh – APP translation inhibition | 0.82% of 190,000 active | SH-SY5Y APP 5'UTR-luciferase reporter, luminescence | AID 1285 | inhibition, % at 2 µM;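 active = inhibition above a set limit, derived from the sample mean plus 3 SD, cut at about 45% in these data; inconclusive = one replicate passes the limit while the other fails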
BaF3 tox – parental Ba/F3 viability inhibition as JAK2V617F counter-screen | CellTiter-Glo ATP luminescence | inhibition, % at 5.6 µM | 1.1% of 220,000 active | AID 1486;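 active = inhibition above a per-campaign cutoff, the mean inhibition of all tested compounds plus 3 SD, cut at about 27% in these data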;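 note: 0% = DMSO wells and 100% = JAK Inhibitor I control wells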
aSyn UTR inh – 5' untranslated region of α-synuclein, MLPCN primary screen. AID 1813. 0.82% of 300,000 active. inhibition, % (tested at 7.5 µM). alpha-synuclein 5'UTR reporter, inhibitor activity; in the data active = inhibition above about 60%; inconclusive = no clear call, values can overlap the other calls;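 note: H4 neuroglioblastoma cells stably carrying SNCA 5'UTR luciferase fusion; 0% = DMSO wells and 100% = positive control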
Ba/F3 V617F tox – lowers viability of Ba/F3 cells expressing EpoR and JAK2V617F | ATP luminescence | inhibition, % at 5.6 µM | 1.1% of 220,000 active;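 active = inhibition above the campaign mean plus 3 SD over all tested compounds, cut at about 24% in these data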;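 note: cytokine-independent growth of Ba/F3 cells driven by EpoR plus mutant JAK2; 0% = DMSO-treated cells and 100% = JAK inhibitor I control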
KLF5 inh – kruppel-like factor 5 inhibition. DLD-1 KLF5 promoter-luciferase reporter, luminescence. inhibition, % at 5 µM. 0.23% of 290,000 active;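 active = inhibition above a per-plate limit of that plate's mean compound inhibition plus 3 SD, cut at about 60% in these data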;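 note: 0% = DMSO wells and 100% = LY294002 at 200 µM; higher means less KLF5 promoter-driven luciferase light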
IEC-6 tox – counter-screen for KLF5 inhibitors: cytotoxicity in IEC-6 cells | AID 1825 | IEC-6 cytotoxicity, luminescence viability | inhibition, % at 5 µM | 0.78% of 290,000 active;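 note: 0% = plate median of test compound wells and 100% = cytotoxic reference compound wells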
IEC-6 tox confirm – IEC-6 cytotoxicity, confirmation assay; shares compounds with IEC-6 tox; IEC-6 rat intestinal epithelial viability, luminescence; inhibition, % at 5 µM; 63% of 1,900 active;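 note: 0% = vehicle and 100% = reference cytotoxic drug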
The depositor's hits bear a star; ? = inconclusive; . = no result given. Cut-off read from the data, not from the text of the source, unless noted: active = inhibition above about 22%; inactive = the rest.

SMILES	APP 5UTR inh	BaF3 tox	aSyn UTR inh	Ba/F3 V617F tox	KLF5 inh	IEC-6 tox	IEC-6 tox confirm
CC1=C(C(=O)OC(C)C)C(c2cccs2)C(C(=O)OC(C)C)=C(C)N1	-6	5	29	0	3	-5	.
O=[N+]([O-])c1cc([N+](=O)[O-])c2oc(-c3ccccc3)c(Br)c2c1O	.	.	15	.	1	29*	8
CCCCCCn1c2c(c(=N)c3c1CCC3)CCC2	-16	78*	67*	98*	55	24*	26*
Clc1cccc(Cl)c1/C=C/c1ccn[nH]1	.	.	-232	.	-59	27*	9
O=C(N/N=C/c1ccco1)c1cc(-c2ccncc2)nc2ccccc12	.	.	-27	.	43	31*	-1
c1cnc2c(c1)ccc1cccnc12	32	4	85*	7	47	70*	80*
C=CCc1cccc(/C=N/NC(=O)c2ccccc2OC)c1O	8	4	8	-1	-13	41*	19
CCN1C(=O)CS/C1=N\S(=O)(=O)c1ccc(Cl)cc1	-34	6	2	5	-2	-5	.
Cc1ccc(Nc2nc(N/N=C\c3ccc4c(c3)OCO4)nc(N3CCOCC3)n2)cc1	16	15	-30	2	-49	49*	67*
Nc1nc(CCl)nc(Nc2cccc3ccccc23)n1	.	28*	-18	100*	-5	91*	8
Clc1ccc(-c2cn3cccnc3n2)cc1	-16	6	-132	0	-62	4	.
Cc1cc2cc(CCNC(=O)CC(C)(C)C)c(=O)[nH]c2cc1C	29	5	.	-1	-1	-1	.
CSCCC(NC(=O)c1ccccc1Cl)C(=O)Nc1cccc(S(=O)(=O)N2CCCC2)c1 (stereo not drawn)	.	.	10	.	.	.	.
Cc1ccc(C(C)C)cc1OCC(=O)NC1CCCCCCC1	.	.	-12	.	.	.	.
COc1ccc(C(NC(=O)c2c(F)c(F)c(F)c(F)c2F)c2ccccc2)cc1 (stereo not drawn)	7	1	21	-4	-7	27*	11
CCOC(=O)c1[nH]c(C)c(/C(O)=C2\C(=O)C(=O)N(CCN(C)C)C2c2ccc(C)o2)c1C (stereo not drawn)	6	6	10	6	20	25*	11
O=S(=O)(Nc1ccccc1)c1ccc(-c2cnc(C3CC3)o2)cc1	.	.	0	.	39	42*	33*
COc1ccc(C2NN=C(c3c[nH]c4ccccc34)C2O)cc1 (stereo not drawn)	.	.	-12	.	-5	1	.
CCN(CC)S(=O)(=O)c1ccc(Cl)c(NC(=O)COC(=O)c2ccc([N+](=O)[O-])o2)c1	.	-6	3	2	-13	0	.
COc1ccccc1NC(=O)c1nc(S(=O)(=O)Cc2ccccc2)ncc1Cl	.	.	71*	.	59	100*	16
CC(C)[C@@H](C(=O)NCC1CCCO1)N1C(=O)N2CCc3c([nH]c4ccccc34)[C@@]2(C)C1=O (stereo partly drawn)	.	.	24	.	-32	0	.
Nc1nc(NC2CCCCC2)nc(NCCO)c1[N+](=O)[O-]	.	.	32	.	-20	-5	.
Cc1cccc(CS(=O)(=O)c2ncc(Cl)c(C(=O)NCc3ccc4c(c3)OCO4)n2)c1	.	.	41	.	25	31*	33*
O=C(Cc1ccc(-c2ccccc2)cc1)NCc1cccnc1	-40	20	-48	18	-1	25*	25*
CCc1ccc(-n2cc(-c3ccc(F)cc3)[n+]3c2SCCC3)cc1	4	74*	28	83*	-3	28*	26*
SMILES	APP 5UTR inh	BaF3 tox	aSyn UTR inh	Ba/F3 V617F tox	KLF5 inh	IEC-6 tox	IEC-6 tox confirm
COc1ccc(-c2c[n+]3c(n2-c2ccc(C)cc2)CCCCC3)cc1	.	73*	1	94*	-12	29*	21
Cc1cc(/C=N/NC(N)=S)c(O)c(/C=N/NC(N)=S)c1	.	2	7	-2	-16	90*	13
CSc1nnc(NC(=O)c2nc(S(=O)(=O)Cc3cccc(C)c3)ncc2Cl)s1	.	.	-10	.	24	45*	19
COc1ccc(CC(=O)N/N=C/c2c(C)n(C)c3ccccc23)cc1OC	.	1	39	4	22	14	.
Cc1cc(C)cc(NS(=O)(=O)c2ccc3c(c2)c(=O)n(C)c(=O)n3C)c1	15	67*	?	49*	33	35*	33*
Cc1ccc(NC(=O)c2ccc(S(=O)(=O)N3CCOCC3)cc2)c(C)c1	.	.	4	.	-28	-2	.
Cc1ccc2nc(N/C(=N/S(=O)(=O)c3ccc(F)cc3)c3ccccc3)sc2c1	-32	5	-107	-3	-85	-1	.
CCCCCCCCCn1c2c(c(=N)c3c1CCC3)CCC2	18	91*	86*	98*	52	44*	50*
Cc1ccc(C(C)C)c(OCc2ccc(C(=O)N/N=C/c3ccc(C(=O)O)cc3)cc2)c1	.	3	37	0	-28	7	.
COc1cccc(C2=CC(c3ccccc3)n3nnnc3N2)c1 (stereo not drawn)	2	0	-28	3	21	28*	32*
N/C(=N/OC(=O)c1ccccc1Cl)c1ncc([N+](=O)[O-])s1	.	-4	-80	3	-61	3	.
CC1(C(=O)Nc2ccc3c(c2)OCCO3)CC1(Cl)Cl (stereo not drawn)	.	.	-15	.	-51	2	.
CN(C)CCCN(C(=O)/C=C/c1cccs1)c1nc2ccc(F)cc2s1	-31	13	-14	6	-10	0	.
COc1cccc(NC(=O)Nc2nc(-c3ccc(OC)c(OC)c3)cs2)c1	.	.	41	.	37	24*	15
CCOCCn1c(=NC(=O)CSCC(=O)Nc2cc(C)on2)sc2cc(OC)ccc21	.	.	11	.	-4	-3	.
Cc1ccc(S(=O)(=O)Oc2ccccc2/C=N/N=C(N)N)cc1	20	4	-18	2	3	2	.
CCOC(=O)N1CCN(C(=O)CSc2ccc3nnc(-c4cccnc4)n3n2)CC1	-11	3	-31	4	6	1	.
CN1CCc2c(sc(NC(=O)c3ccc4ccccc4c3)c2C(N)=O)C1	.	.	-108	.	-90	50*	26*
Cc1ccc2oc(-c3cccc(NC(=O)C4CCCO4)c3)nc2c1 (stereo not drawn)	-56	5	-181	2	-133	3	.
CC(C)C(=O)N1CCN(c2ccc(NC(=O)c3ccc([N+](=O)[O-])o3)cc2)CC1	57*	33*	35	67*	9	24*	14
COc1cccc(-c2cc(=O)c3cc(NC(=O)c4ccc(N(C)C)cc4)ccc3[nH]2)c1	92*	97*	115*	91*	35	71*	71*
Clc1ccc(OCCN2CCN(c3ncnc4sccc34)CC2)cc1	15	73*	-4	66*	6	26*	10
CCOC(=O)Nc1ccc2nc(N3CCCCCC3)sc2c1	.	67*	-313	78*	-24	67*	60*
Cn1nccc1C(=O)NC1CCCc2c1cnn2-c1ccc(C(C)(C)C)cc1 (stereo not drawn)	.	.	-1	.	-6	23*	21
Cc1ccc(/C=N/NC(=O)c2ccncc2)s1	.	-1	-8	-1	-16	0	.
CC(C)CC(=O)NCCCCc1ccccc1	-22	6	3	3	-36	22*	6
